Laboratory results reported in PMC5540273 (PLoS ONE, 2017).

What was measured:
Details in all cases: concentration: 1 μM,replicates: in singlicate; n = 1
[1] = test system: T1, HASPIN
T1 construct: gene GSG2

[2] = test system: HCK
[3] = test system: HIPK1
[4] = test system: HIPK2
[5] = test system: HIPK3
[6] = test system: HIPK4
[7] = test system: HPK1
[8] = test system: HUNK
[9] = test system: ICK
[10] = test system: IGF1R
[11] = test system: T2, IKK-alpha
T2 construct: gene CHUK

[12] = test system: T3, IKK-beta
T3 construct: gene IKBKB

[13] = test system: T4, IKK-epsilon
T4 construct: gene IKBKE

[14] = test system: INSRR
[15] = test system: INSR
[16] = test system: IRAK1
[17] = test system: IRAK3
[18] = test system: IRAK4
[19] = test system: ITK
[20] = test system: JAK1(JH1domain-catalytic)
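Note: KINOMEscan kinase panel screen.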

SMILES	%Inh [1]	%Inh [2]	%Inh [3]	%Inh [4]	%Inh [5]	%Inh [6]	%Inh [7]	%Inh [8]	%Inh [9]	%Inh [10]	%Inh [11]	%Inh [12]	%Inh [13]	%Inh [14]	%Inh [15]	%Inh [16]	%Inh [17]	%Inh [18]	%Inh [19]	%Inh [20]
CS(=O)(=O)c1cccc(CNc2nc(Nc3ccc4c(c3)[C@@H]3C[C@@H]4CNC3=O)ncc2C(F)(F)F)c1	0%	0%	60%	34%	7%	33%	86%	0%	0%	89%	5%	0%	87%	74%	94.5%	39%	0%	0%	49%	93%
COC(=O)c1cccc(NC(=O)NC2CCN(c3ccnc(NCc4ccc(F)cc4)n3)CC2)c1 [GSK1379860]	17%	35%	0%	47%	10%	0%	24%	0%	0%	0%	26%	8%	0%	0%	0%	0%	0%	12%	15%	8%
C[C@@H]1CNc2c(sc3ccc4nc(-c5ccc(O)cc5)ccc4c23)C(=O)N1	48%	35%	41%	46%	21%	0%	6%	5%	0%	0%	27%	24%	14%	0%	7%	97.1%	14%	14%	3%	0%
c1ccc(Oc2ccc(Nc3ccnc4ccc(-c5ccccn5)cc34)cc2)cc1 [GW407034]	0%	71%	0%	0%	0%	0%	25%	0%	16%	5%	9%	14%	11%	0%	5%	22%	13%	25%	13%	22%
CN(c1cccc(CNc2nc(Nc3ccc4c(c3)CC(=O)N4)ncc2C(F)(F)F)c1)S(C)(=O)=O	0%	0%	39%	11%	0%	14%	19%	0%	0%	34%	24%	14%	19%	21%	48%	48%	22%	0%	26%	43%
Cl.c1ccc(Oc2ccc(Nc3ccnc4cc(-c5ccc(CN6CCNCC6)o5)ccc34)cc2)nc1 [GW567142]	0%	84%	0%	0%	7%	10%	0%	1%	0%	0%	0%	0%	42%	0%	20%	0%	0%	5%	2%	21%
Cn1ccc2ncnc(Oc3ccc(NC(=O)Nc4cncc(C(F)(F)F)c4)c(Cl)c3)c21	0%	14%	10%	0%	0%	0%	0%	0%	0%	0%	0%	0%	0%	0%	0%	0%	0%	0%	0%	0%
CS(=O)c1ccc(-c2coc3ccc(-c4n[nH]c(=O)o4)cc23)cc1 (centres unmarked)	50%	0%	99.6%	100%	99.6%	93.6%	1%	11%	29%	13%	8%	0%	0%	1%	17%	55%	0%	28%	0%	1%
Cc1ccn2nc(-c3ccc(F)cc3)c(-c3ccncc3)c2c1.Cl [GW457859]	32%	10%	0%	0%	0%	0%	12%	52%	0%	0%	0%	0%	16%	0%	0%	13%	0%	0%	0%	16%
COc1ccc(Nc2nccc(N3CCC(NC(=O)c4cccc(C#N)c4)C3)n2)cc1 (centres unmarked) [GSK1379730]	6%	5%	0%	0%	0%	2%	42%	0%	0%	0%	0%	6%	0%	0%	0%	10%	0%	3%	14%	6%
C[C@@H](Oc1cc(-n2cnc3cc(-c4cnn(C)c4)ccc32)sc1C(N)=O)c1ccccc1Cl [GSK580432]	0%	64%	20%	0%	4%	1%	91.3%	0%	0%	0%	0%	8%	4%	1%	0%	45%	34%	25%	23%	0%
CNC(=O)c1ccccc1Nc1nc(Nc2cccc(CS(C)(=O)=O)c2)ncc1C.O=CO [GSK1520489]	52%	99.2%	93.5%	88%	92.7%	97.2%	96.8%	0%	20%	90.7%	61%	37%	73%	92.6%	96%	99.7%	98.3%	98.1%	100%	84%
CN1CCN(CCCNc2nccc(-c3c(-c4ccc(F)cc4)nn4cc(C(N)=O)ccc34)n2)CC1 [GW622475]	0%	8%	5%	0%	27%	0%	13%	6%	12%	0%	0%	0%	39%	0%	2%	29%	0%	11%	10%	5%
OCCn1cc(-c2cnc3nnn(Cc4ccc5ncccc5c4)c3n2)cn1	0%	25%	6%	0%	0%	3%	0%	0%	0%	0%	3%	0%	0%	0%	0%	0%	0%	0%	0%	0%
C[C@@H](Oc1cc(-n2cnc3cc(-c4ccncc4)ccc32)sc1C(N)=O)c1ccccc1Cl [GSK479719]	75%	9%	0%	0%	15%	24%	72%	0%	4%	14%	37%	50%	0%	0%	0%	48%	0%	26%	11%	0%
CCNCC(Cc1ccccc1)NC(=O)c1cc(Br)c(-c2ccnc3[nH]ccc23)s1.Cl.Cl (centres unmarked) [GSK1383280]	88%	0%	46%	18%	48%	92.5%	51%	0%	18%	23%	3%	33%	19%	0%	0%	42%	36%	17%	14%	36%
CC(C(=O)NC1CCN(c2ccnc(Nc3ccc(F)cc3)n2)C1)c1ccc(Cl)cc1 (centres unmarked) [GSK1379713]	30%	0%	0%	6%	0%	0%	49%	0%	0%	0%	0%	0%	0%	10%	0%	0%	0%	0%	10%	5%

SMILES	%Inh [1]	%Inh [2]	%Inh [3]	%Inh [4]	%Inh [5]	%Inh [6]	%Inh [7]	%Inh [8]	%Inh [9]	%Inh [10]	%Inh [11]	%Inh [12]	%Inh [13]	%Inh [14]	%Inh [15]	%Inh [16]	%Inh [17]	%Inh [18]	%Inh [19]	%Inh [20]
Cn1cc(-c2cccc3c(N)c(C(N)=O)nnc23)cn1	96.5%	13%	68%	62%	67%	18%	0%	0%	24%	0%	28%	39%	0%	9%	19%	31%	9%	17%	15%	9%
Cn1ccc2ncnc(Oc3ccc(NC(=O)Nc4cnn(C(C)(C)C)c4)c(Cl)c3)c21	35%	33%	26%	16%	0%	1%	5%	0%	0%	25%	29%	17%	10%	3%	11%	43%	0%	20%	2%	6%
COc1cccc(C2=C(Nc3cccc(Cl)c3)C(=O)NC2=O)c1 [SB-341556]	0%	0%	19%	0%	33%	0%	47%	0%	33%	7%	39%	47%	0%	0%	13%	46%	0%	52%	13%	7%
Cc1n[nH]c2cc(Nc3ccnc(Nc4cccc(CN5CCOCC5)c4)n3)ccc12 [GW682569]	20%	25%	0%	0%	26%	3%	24%	0%	0%	0%	0%	25%	38%	0%	7%	79%	89%	87%	1%	48%
CS(=O)(=O)Nc1ccc(-c2ccnc3[nH]ccc23)cc1 [GSK993273]	78%	0%	56%	8%	73%	34%	38%	0%	6%	2%	89%	99.1%	34%	0%	0%	61%	49%	24%	13%	70%
CSc1nccc(-c2c(-c3ccc(F)cc3)ncn2CCCN2CCOCC2)n1.Cl [SB-217146]	0%	14%	40%	0%	8%	0%	0%	13%	0%	0%	0%	0%	0%	0%	2%	25%	0%	0%	6%	0%
O=c1[nH]cc(-c2ccc(O)cc2)c2sc(-c3ccncc3)cc12 [GSK1033723]	88%	0%	67%	72%	90.1%	22%	44%	0%	0%	0%	0%	0%	9%	0%	100%	59%	1%	5%	0%	35%
Cn1ccc2ncnc(Oc3ccc(NC(=O)Nc4cc(C(C)(C)C)on4)c(Cl)c3)c21	5%	66%	36%	34%	0%	28%	30%	2%	15%	15%	17%	9%	0%	19%	20%	61%	17%	33%	16%	6%
O=C(NCC1CC1)c1ccc(-c2cc(C(=O)NC3CC3)ccc2F)cc1 [GW810445]	2%	10%	0%	0%	0%	12%	0%	56%	0%	0%	0%	0%	0%	0%	0%	0%	1%	0%	0%	0%
CC(=O)Nc1nc2cnc(Nc3cc(NC(=O)c4cccc(CC(C)(C)C#N)c4)ccc3C)nc2s1	0%	32%	29%	10%	6%	13%	0%	2%	44%	9%	0%	1%	28%	4%	16%	9%	27%	8%	0%	27%
CCN1CCN(CCCC(=O)Nc2n[nH]c3nc(-c4ccc(O)cc4)c(Br)cc23)CC1 [SB-731579]	0%	0%	75%	57%	0%	0%	8%	0%	93.3%	0%	0%	0%	0%	0%	0%	0%	0%	0%	98.8%	23%
O=C1NCCc2[nH]c(-c3ccncc3)cc21	100%	20%	91.5%	97.2%	95.5%		7%	0%	29%	0%	88%	40%	2%	0%	8%	98.6%	0%	0%	0%	6%
Cc1ccc2c(-c3ccnc(Nc4ccc(C(F)(F)F)cc4)n3)cnn2n1 [GW819776]	12%	30%	89%	80%	79%	43%	0%	0%	66%	7%	38%	10%	0%	1%	14%	73%	4%	0%	10%	4%
CN1CCN(CCNc2nc3cc(Oc4ccc(NC(=O)Nc5cc(C(F)(F)F)ccc5F)cc4)ccc3[nH]2)CC1.Cl.Cl [GW768504]	0%	11%	19%	0%	0%	66%	3%	41%	0%	0%	0%	0%	14%	0%	5%	0%	5%	0%	0%	28%
N#Cc1cccc(C(=O)NC2CCN(c3ccnc(Nc4ccc(F)cc4)n3)C2)c1 (centres unmarked) [GSK1379708]	0%	0%	0%	3%	0%	0%	40%	7%	0%	0%	16%	16%	0%	0%	4%	17%	27%	2%	2%	17%
Cn1ccc2ncnc(Oc3ccc(NC(=O)Nc4ccnc(C(F)(F)F)c4)c(Cl)c3)c21	9%	0%	35%	0%	0%	0%	0%	8%	0%	2%	46%	13%	0%	3%	5%	14%	0%	12%	0%	1%
